GDH-TPI counter-1: GDH-TPI coupling enzyme inhibitors, primary screen, artefact control for M. tuberculosis FBA inhibitor project, biochemical, absorbance, full deck. 1.2% of 360,000 active. inhibition, % at 4.8 µM. AID 588335, 2011. GDH-TPI coupled enzyme counterscreen, NADH absorbance; in the data active = inhibition above about 30%;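 note: 0% = DMSO wells and 100% = wells lacking the enzyme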
Rv3671c protease: Rv3671c serine protease inhibitors, primary screen, biochemical, fluorescence polarization, M. tuberculosis H37Rv. inhibition, % at 5.96 µM. 0.048% of 320,000 active. AID 2606, 2010; in the data active = inhibition above about 38%;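 note: extracellular domain of Rv3671c used as enzyme; 0% = enzyme with DMSO and 100% = no enzyme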
RecA splice inh: Mtb RecA intein splicing inhibitors, primary screen, biochemical, fluorescence, HTS. cell-free RecA intein splicing. inhibition, % (concentration not given with the values). 0.75% of 290,000 active. Protein RecA (Mycobacterium tuberculosis (strain ATCC 25618 / H37Rv)), P9WHJ3. AID 2221, 2009; in the data active = inhibition above about 30%;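 note: 0% = vehicle wells and 100% = reference inhibitor control wells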
Mtb betalactam: beta-lactam sensitization of Mtb H37Rv, H37Rv; 0.27% of 330,000 active; inhibition, % at 25 µM; M. tuberculosis H37Rv growth with meropenem, percent inhibition; call rule not given here;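 note: growth measured after seven days incubation then overnight dye step; 0% = bacteria only wells and 100% = bacteria with antibiotic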
UGM FP inh: M. tuberculosis UGM enzyme inhibitors, primary screen, biochemical, fluorescence polarization, single point. purified UGM, fluorescence polarization probe displacement. inhibition, % at 10 µM. UDP-galactopyranose mutase (Mycobacterium tuberculosis (strain ATCC 25618 / H37Rv)), …. 0.06% of 320,000 active. AID 504406, 2011; in the data active = inhibition above about 10%, passing the limit was not always enough
Target sequence (P9WIQ1 whole entry, looked up): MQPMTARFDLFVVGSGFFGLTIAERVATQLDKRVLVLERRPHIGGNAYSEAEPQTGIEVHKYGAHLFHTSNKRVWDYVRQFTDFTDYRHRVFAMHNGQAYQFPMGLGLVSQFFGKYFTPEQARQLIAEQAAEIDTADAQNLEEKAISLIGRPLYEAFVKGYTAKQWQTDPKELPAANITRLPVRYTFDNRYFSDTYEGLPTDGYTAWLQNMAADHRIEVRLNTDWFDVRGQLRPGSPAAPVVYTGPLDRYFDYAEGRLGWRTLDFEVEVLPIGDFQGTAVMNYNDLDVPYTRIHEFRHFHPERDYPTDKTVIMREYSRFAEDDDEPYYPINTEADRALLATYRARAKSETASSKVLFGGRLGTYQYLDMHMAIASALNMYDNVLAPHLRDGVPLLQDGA
Mtb FBA inh: Mtb FBA enzyme inhibitors, primary screen, biochemical, fluorescence, strain H37Rv. inhibition, % at 1 µM. AID 588726, 2011. 2.3% of 360,000 active. Fructose-bisphosphate aldolase (Mycobacterium tuberculosis (strain ATCC 25618 / H37Rv)), …. purified M. tuberculosis FBA, fluorescence read-out;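 note: 0% = vehicle and 100% = reference inhibitor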
Mtb FBA confirm: M. tuberculosis aldolase blockers, biochemical, fluorescence, strain H37Rv, confirmation | purified M. tuberculosis FBA, fluorescence read-out | shares compounds with Mtb FBA inh | 78% of 5,600 active | inhibition, % at 1 µM;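 note: 0% = vehicle wells and 100% = reference inhibitor wells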
GDH-TPI counter-2: GDH-TPI coupling enzyme inhibitors, artefact control for M. tuberculosis FBA inhibitor project, biochemical, fluorescence, high throughput; shares compounds with Mtb FBA inh; GDH-TPI coupled enzyme counterscreen; inhibition, % at 1 µM; 81% of 5,600 active; in the data active = inhibition above about 10%
GDH-TPI dose: GDH-TPI coupling enzyme inhibitors, dose response, artefact control for M. tuberculosis FBA inhibitor project, biochemical, fluorescence, IC50; IC50, µM; 79% of 170 active; GDH-TPI coupled enzyme assay, artifact counterscreen; shares compounds with Mtb FBA inh; call rule not given here
The depositor's hits bear a star; ? = inconclusive; . = no result given; + = active, no number. In the library only some 4% were active in any assay of this set; here they are far more common. Cut-off read from the data, not from the text of the source, unless noted: active = inhibition above about 27%; inactive = the rest.

SMILES	GDH-TPI counter-1	Rv3671c protease	RecA splice inh	Mtb betalactam	UGM FP inh	Mtb FBA inh	Mtb FBA confirm	GDH-TPI counter-2	others
Cc1cc2c(=O)cc(-c3ccccc3)oc2c(C(=O)O)c1C	.	.	.	.	.	39*	56*	48*
O=C(c1ccc(C#Cc2ccccc2)o1)N1CCN(c2ccccn2)CC1	19	-8	-1	-3	0	-1	.	.
Cc1cc(OCC(=O)NC2CC(C)(C)NC(C)(C)C2)c2c(C)cc(=O)oc2c1	3	0	6	-2	1	94*	132*	114*
Nc1c(Cl)cc(Cl)cc1C(=O)OCC(=O)N1CCOCC1	4	9	-2	3	-2	101*	+	+
CCOC(=O)c1[nH]c2cc(OC)c(OC)cc2c1NC(=O)CN(C)C1CCCCC1	40*	1	1	-6	-2	33*	8	-3
CCOC(=O)c1[nH]c2cc3c(cc2c1NC(=O)CN1CCCC1)OCO3	16	8	3	0	1	73*	76*	49*
Clc1ccccc1-c1nnc(-c2cccnc2)o1	-4	-5	1	2	0	1	.	.
COc1cc(-n2c(N)c(C(=O)NCc3ccco3)c3nc4ccccc4nc32)cc(OC)c1OC	12	-1	.	-3	1	14	.	.
CCCNC(=O)C1(C)CCCN(C/C=C/c2ccccc2)C1 (centres undefined)	-5	.	.	.	.	0	.	.
COC(=O)c1ccc(-c2nc(CN3CCC(C(=O)N4CCOCC4)CC3)c(C)o2)cc1	-3	-8	-1	?	-4	48*	47*	37*
C(=C\c1nc2ccccc2[nH]1)/c1ccccc1	37*	-6	2	-11	1	32*	+	+
O=C(Nc1ccccc1)c1ccccc1N=Cc1cccc(O)c1	8	7	-9	-12	3	41*	51*	40*
Nc1ccc(C=Cc2ccc(N)cc2)cc1	.	.	.	.	.	88*	153*	116*
Clc1cccc(Cc2c(-c3ccccc3)nc3c4ccccc4ccn23)c1	.	.	.	.	.	4	.	.
CS(=O)(=O)NN1C(=O)c2ccccc2NC12CCCC2	7	7	-15	-1	-1	35*	131*	107*
N=c1c(S(=O)(=O)c2ccc(Cl)cc2)cc2c(=O)n3ccccc3nc2n1Cc1ccco1	15	-4	-235	-3	1	56*	142*	107*
CC(=O)N1CCC2(CC1)CC(=O)c1cc(OCC(=O)NCc3ccc(C)cc3)ccc1O2	3	-3	-6	-12	1	51*	-6	-4
CCOc1ccc(S(=O)(=O)NCC2CCCO2)c2cccnc12 (centres undefined)	1	-3	6	0	3	28*	+	+
COc1cccc(N2CC(C(=O)Nc3nnc(SCC(=O)NCc4ccco4)s3)CC2=O)c1 (centres undefined)	3	3	4	6	-2	2	.	.
CCCC(=O)N1CCCC(c2cc(C(=O)Nc3ccccc3)no2)C1 (centres undefined)	-5	.	.	.	.	-2	.	.
CCC(=O)c1ccc(OCC(=O)OC(C)C(=O)N2CCc3ccccc32)cc1 (centres undefined)	4	1	-1	44	3	4	.	.
CCOCCCNC(=O)C(NC(=O)c1ccccn1)c1ccc(C)cc1 (centres undefined)	3	-3	-2	-7	1	4	.	.
CCOc1cc(S(=O)(=O)NC2CC2)c(OCC)cc1-n1cnnn1	-5	-6	-4	-1	0	34*	184*	159*
CCOC(=O)c1sc2nc(C)nc(Nc3ccccc3)c2c1C	-1	8	0	6	-1	2	.	.
CC(/C=C/c1ccccc1)=N\NC(=O)c1ccncc1	18	3	1	99	-2	-1	.	.
SMILES	GDH-TPI counter-1	Rv3671c protease	RecA splice inh	Mtb betalactam	UGM FP inh	Mtb FBA inh	Mtb FBA confirm	GDH-TPI counter-2	others
COc1cc2ccccc2cc1C(=O)N1CCN(C(C)=O)CC1	6	2	0	-6	3	1	.	.
CC(=O)N1CCC2(CC1)CC(=O)c1cc(OCC(=O)NCc3ccco3)ccc1O2	13	-4	-7	-8	0	35*	121*	80*
c1ccc(C2[C@H]3CN(Cc4cccnc4)[C@H](c4ccccc4)C34CC2(c2ccccc2)C4)cc1 (some centres undefined)	-1	-3	10	6	0	-1	.	.
CCC(=O)N1CCc2cc(S(=O)(=O)CCC(=O)N(C)c3ccc(OC)cc3OC)ccc21	13	0	-1	-3	0	5	.	.
O=C1CC(c2ccccc2)c2cccc(F)c21 (centres undefined)	-2	-1	-1	1	0	-2	.	.
N#Cc1c(N2CCOCC2)nc(-c2ccco2)c2c1CCCC2	16	-8	-3	3	0	37*	93*	71*
COc1cc(C(=O)NC2CC(C)CC(C)(C)C2)cc(OC)c1OC (centres undefined)	-12	.	.	.	.	1	.	.
C/C(=N\NC(=O)c1nnn(-c2nonc2N)c1COc1ccc(F)cc1)c1ccc(Cl)cc1	-2	-1	-3	-1	1	29*	+	+
Cc1ccccc1Cc1c(C)nc2nc(SCC(=O)NCc3ccco3)nn2c1C	3	2	3	6	1	-3	.	.
Nc1cccc2cc(S(=O)(=O)O)ccc12	16	.	.	.	.	39*	5	5
CC1CCCCN1CCNC(=O)c1cnn2ccccc12 (centres undefined)	16	4	1	3	1	40*	23	14*
C=CC1=CCN(S(=O)C(C)(C)C)[C@H]1CCO (some centres undefined)	2	.	.	.	.	3	.	.
CCCc1c(C(=O)N/N=C/C(C)=C/c2ccccc2)nnn1-c1nonc1N	3	3	0	0	1	2	.	.
COc1ccc2oc(C(=O)OC(C)C(=O)Nc3ccc(N4CCOCC4)cc3)c(C)c2c1 (centres undefined)	13	-10	.	-6	0	6	.	.
CN(Cc1ccccc1F)c1cc2c(c3c1ccn3C)C1CCC2C1 (centres undefined)	.	.	.	.	.	2	.	.
Nc1nc(N)c2nc(CNc3ccc(C(=O)NC(CCC(=O)O)C(=O)O)cc3)cnc2n1 (centres undefined)	.	3	.	?	3	.	.	.
Cc1ccc(CNC(=O)CN(C)C2=NS(=O)(=O)c3ccccc32)cc1	4	1	.	1	0	5	.	.
